FLuc modulator: counter-screen for miR-21 project: firefly luciferase inhibitors or activators; Potency, µM (titrated, usually from 57.5 µM), for the others: top-dose activity change, negative = inhibition, most hits filed as inhibitors; AID 588342; purified FLuc, Km substrates, luminescence inhibition; 360,000 tested, 6.9% active;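 note: plate controls were vehicle for no effect and reference inhibitor for full effect; nearly all actives have a fitted effect of over 55% in size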
Target sequence (P08659 whole entry, looked up): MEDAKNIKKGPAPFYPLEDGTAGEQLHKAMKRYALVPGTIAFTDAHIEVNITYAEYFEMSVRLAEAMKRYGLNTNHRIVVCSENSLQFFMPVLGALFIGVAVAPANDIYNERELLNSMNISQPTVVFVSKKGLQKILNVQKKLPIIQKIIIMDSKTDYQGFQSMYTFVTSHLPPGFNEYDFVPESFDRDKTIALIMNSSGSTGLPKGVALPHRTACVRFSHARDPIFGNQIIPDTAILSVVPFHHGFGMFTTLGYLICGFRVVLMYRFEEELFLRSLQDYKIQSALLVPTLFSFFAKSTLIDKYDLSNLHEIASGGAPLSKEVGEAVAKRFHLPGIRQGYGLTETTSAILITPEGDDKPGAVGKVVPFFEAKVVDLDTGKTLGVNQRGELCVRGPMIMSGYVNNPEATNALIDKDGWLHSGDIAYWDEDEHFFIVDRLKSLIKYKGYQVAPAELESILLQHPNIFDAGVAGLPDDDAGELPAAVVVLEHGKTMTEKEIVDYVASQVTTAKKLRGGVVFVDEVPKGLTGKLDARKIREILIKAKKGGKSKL
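Biochemical qHTS of compounds, final roughly 60 µM downward over six points, against 10 nM purified firefly luciferase using Km concentrations of substrates (10 uM D-luciferin, 10 uM ATP) in Tris acetate pH 7.5 buffer; luminescence output.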
ELG1 repair inh: blocks ELG1-dependent DNA repair in HEK293T cells; HEK293T ELG1-luciferase reporter, luminescence, 16 h; DNA damage induced by 5-fluorouridine; Potency, µM (series often up to 46.1 µM), inactives show top-dose activity change, negative = inhibition, hits mostly inhibitors; 330,000 tested, 2.3% active; note: % is set by controls: 0 for no effect and ±100 for the full control effect; nearly all actives have a fitted effect of over 55% in size
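DMSO vehicle served as the neutral condition. Each well held 2,000 cells given 5-fluorouridine plus compound; after 16 hr at 37 °C/5% CO2, ONE-Glo was added and luciferase measured 30 min later.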
SMN2 splice enh: increases expression of the SMN2 splice variant | HEK293 SMN2-luciferase splicing reporter, luminescence, 30-36 h | Potency, µM (top dose mostly 46.1 µM), inactives show at the top dose activity change, positive = activation, most hits filed as activators | 210,000 tested, 2.8% active | AID 1458; note: % of control where 0% means no effect; nearly all actives have a fitted effect of over 55% in size
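HEK293 cells carry an SMN2 […]–luciferase reporter in which exon 7 inclusion puts luciferase in frame. Cells were plated 10-12 h before compound addition, then incubated 30-36 h at 37C. ONE-Glo luminescence was read; sodium butyrate at 4.5 mM final served as control.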
Rab9 prom act: activates the Rab9 promoter | Huh7 Rab9 promoter-luciferase reporter, luminescence, 24 h | Potency, µM (top dose mostly 9.22 µM), without a hit: top-dose activation, negative = inhibition, actives largely listed as activators | 320,000 tested, 2.8% active | AID 485297; note: % of control where 0% means no effect; nearly all actives have a fitted effect of over 60% in size
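Stable Rab9-luc Huh7, 1500 cells/well, 2 h settle; cmpd in DMSO, 24 h, 37 °C/5% CO2; luciferase reagent 10 min RT; luminescence.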
ELG1 genotoxic: inducers of genotoxicity in HEK293T ELG1-luciferase cells. Potency, µM (highest dose often 46 µM), for the others: at the highest dose activity change, positive = activation, hits mostly activators. AID 504466. HEK293T ELG1-luciferase reporter, luminescence, 16 h. 330,000 tested, 1.3% active; note: % of control where 0% means no effect; nearly all actives have a fitted effect of over 60% in size
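ELG1-luciferase HEK293T cells, 2,000/well; compound pinned in; 16 hr, 37 °C, 5% CO2; ONE-Glo, 30 min RT; luminescence on CCD imager.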
NPC1 promoter act: activates the NPC1 promoter; Huh7 NPC1 promoter luciferase reporter, 24 h; Potency, µM (highest dose often 9.22 µM), without a hit: at the highest dose activation, usual class: activators; 320,000 tested, 2.4% active; AID 485313; note: % of control where 0% means no effect; nearly all actives have a fitted effect of over 60% in size
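Luminescence read-out of NPC1 promoter-driven luciferase in stably transfected Huh7 cells; compounds delivered in DMSO and left 24 h at 37C, 5% CO2, qHTS titration format.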
* marks the source's active call; other numbers are inactive results; ? = inconclusive; · = not tested or not shown; ! = not active in a repeat; [ ] = remark or other dose. This is a sample that favours compounds with a hit; in the whole collection about 9.4% have one here. Calls come from the whole dose curve; as a rule, active = well fitted curve in the direction sought with a large enough effect; inconclusive = small, poorly fitted or top-dose-only effect, or another doubt; inactive = no such curve, though single readings can be large; an effect the other way counts as inactive or inconclusive. Potency is the fitted concentration of half-maximal effect.

SMILES	FLuc modulator	ELG1 repair inh	SMN2 splice enh	Rab9 prom act	ELG1 genotoxic	NPC1 promoter act
O=C1/C(=C/c2cccc([N+](=O)[O-])c2)CCc2ccccc21	9.53µM*	-16.8%	-13.6%	-3.6%	-14.2%	0.0%
CC(=O)Nc1ccccc1C(=O)C(=O)Nc1ccc(F)c(Cl)c1	3.1%	?	·	3.16µM*	?	3.98µM*
COc1ccc(-c2nc(-c3ccccn3)no2)cc1	0.0953µM*	?	·	0.0398µM*	?	0.1µM*
CC(=O)N1c2ccc(S(=O)(=O)N3CCCCCC3)cc2CC1C(=O)NCc1ccccc1 (configuration not stated)	-6.4%	·	·	·	·	·
COc1ccc(-c2noc(CCCC(=O)O)n2)cc1	10.7µM*	?	24.7%	-16.9%	-1.2%	-16.8%
N[C@@H](Cc1ccnnc1)C(=O)O	·	·	-4.7%[9.22 µM]	·	·	·
Oc1ccc2c(c1)oc1cc(O)ccc12	19µM*	?	?	0.1%	10.9%	-1.5%
O=c1c2cccnc2n(Cc2ccccc2F)c(=O)n1Cc1ccccc1Cl	-8.6%	·	0.7%	·	·	·
O=C(NC(=S)Nc1cc(Cl)ccc1N1CCOCC1)c1ccccc1[N+](=O)[O-]	4.9%	16.4µM*	·	-6.3%	-3.6%	-2.5%
CC(C)(C)c1nnc(N/N=C/c2ccccc2O)n(N)c1=O	?	20.6µM*	-70.7%	-15.6%	-2.1%	-6.9%
O=C(Nc1ccc(F)cc1F)c1csc(-c2cccs2)n1	6.75µM*	?	?	?	-5.2%	-0.1%
COc1ccc(NC(=O)c2ccco2)cc1NC(=O)c1c(OC)cccc1OC	15.1µM*	?	2.8%	5.1%	1.2%	-0.4%
Cc1cc(NC(=O)C2CCCN(S(=O)(=O)c3cn(C)cn3)C2)ccc1Br (configuration not stated)	-2.7%	·	·	·	·	·
COC(=O)c1ccc(OCC(=O)c2ccc(O)cc2O)cc1	6.75µM*	?	-6.8%	4.4%	9.9%	?
Cc1cc(NC(=O)c2cc(Cl)ccc2Cl)ccc1-c1cc2ccccc2oc1=O	-2.2%	·	-45.0%	·	·	·
COC(CNC(=O)c1cn(C)c2ccc(S(=O)(=O)N(C)C3CCCCC3)cc2c1=O)OC	3.5%	5.17µM*	·	9.2%	-9.8%	0.4%
CC(C)S	·	·	-0.7%	·	·	·
N#C/C(=C\c1cccc(NC(=O)c2ccccc2Cl)c1)C(=O)NCCc1ccccc1	-24.7%	14.6µM*	-0.1%	?	-4.9%	13.6%
Cc1nn(-c2ccccc2)c2sc(C(=O)Nc3cccc(Br)c3)cc12	-3.1%	·	-19.7%	·	·	·
CCc1ccc2[nH]c(=O)c(-c3ccccc3)c(O)c2c1	21.3µM*	-9.4%	·	6.4%	2.8%	-3.1%
Cc1c(C(=O)Nc2ccc(Oc3ccccc3)cc2)sc2nc3n(c(=O)c12)CCC3	?	?	-37.5%	-0.2%	-3.6%	2.6%
O=C1/C(=C/c2cccnc2)SC(=S)N1NS(=O)(=O)c1ccccc1	-8.1%	14.4%	·	0.7%[1.84 µM]	0.7%	-4.0%
CCN(CC)S(=O)(=O)c1cccc(NC(=O)c2ccc(SC)cc2OC)c1	?	?	-58.0%	-5.3%	-17.7%	-14.8%
Cc1cc2nn(-c3ccc(F)cc3)nc2cc1NC(=O)c1ccc(OC(C)C)cc1	-2.9%	·	2.5%	·	·	·
O=C(COc1cccc(Cl)c1)N1CCC(c2nc3ccccc3s2)CC1	-12.2%	·	·	·	·	·
SMILES	FLuc modulator	ELG1 repair inh	SMN2 splice enh	Rab9 prom act	ELG1 genotoxic	NPC1 promoter act
CCOC(=O)c1sc2nc3c(SCCC#N)cc(C(=O)c4cc(F)ccc4O)cn3c(=O)c2c1C	-1.2%	-16.3%	-39.7%	-7.6%	-5.1%	-0.1%
Cc1ncsc1CCOC(=O)c1cccc([N+](=O)[O-])c1	19µM*!	7.2%	5.2%	-5.3%	1.3%	-2.0%
COc1ccccc1C(=O)NC(=O)CSc1nc(C)cs1	13.5µM*	9.7%	·	9.2%	-1.5%	-3.2%
CCOc1ccc(-c2nc(Cn3c(=O)cc(-c4ccccc4)c4c(C)nn(C)c43)c(C)o2)cc1OC	-12.9%	·	·	·	·	·
CC(=O)c1c(C)[nH]c(C(=O)OCCOc2ccccc2)c1C	0.536µM*	?	-56.4%	0.316µM*	?	0.316µM*
CCCCn1c(CNC(=O)C23CC4CC(CC(C4)C2)C3)nnc1SCC(=O)Nc1ccccc1	-10.6%	·	-4.3%	·	·	·
O=C(COc1ccccc1)OCC(=O)c1ccc(O)cc1O	?	11.0%	·	2.7%	0.5%	-8.7%
Cc1nnc(N2CCN(c3ccccc3)CC2)c2c1nnn2Cc1ccc(F)cc1	1.2%	·	7.3%	·	·	·
Cc1[nH]c2ccccc2c1-c1nc2ccccc2[nH]1	26.9µM*	?	16.0%	13.3%	?	23.6%
c1csc(-c2nnc(N3CCOCC3)c3ccccc23)c1	?	-10.1%	-22.1%	-2.5%	2.9%	-12.8%
CCOc1ccccc1NC(=O)Nc1cc2c(cc1N1CCCCC1)n(CC)c(=O)n2CC	-1.7%	·	·	·	·	·
O=C(Cc1ccccc1)N1CCc2ccccc21	-15.5%	?	-13.7%	12.4%	?	8.0%
Cc1ccccc1C(=O)Nc1ccc(Br)cn1	10.7µM*	?	·	3.55µM*	9.2µM*	?
CC1(C)C(=O)Nc2ccccc2N1C(=O)COC(=O)c1cc(S(C)(=O)=O)ccc1Cl	3.5%	15.7%	·	-0.4%	0.4%	-1.1%
COc1ccc(OC)c(/C=C/C(=O)Nc2ccc3c(c2)CCC3)c1	10.7µM*	2.0%	12.1%	1.5%	-0.4%	6.1%
N#Cc1ccc(CN2CC3(CCN(C(=O)c4ccco4)CC3)C2)cc1	·	·	-9.1%	·	·	·
CC(=O)c1ccc(NC(=O)C2(c3ccccc3)CCOCC2)cc1	13.5µM*	?	16.2%	?	?	3.16µM*
O=c1cc(-c2ccccc2)nc2nc[nH]n12	?	-0.1%	-21.9%	5.9%	-0.1%	-0.7%
CCOc1ccc(CNC(=O)c2cnc3sc(N4CCC(C)CC4)nn3c2=O)cc1OC	-6.5%	·	·	·	·	·
CC(=O)Nc1ccccc1C(=O)C(=O)O	-1.8%	12.0%	3.6%	-0.3%	1.4%	2.1%
CCCN1CCCc2cc(CN(CCCN3CCOCC3)C(=O)Nc3ccc(Cl)c(Cl)c3)ccc21	-2.4%	·	·	·	·	·
C[C@H](Br)C(=O)c1ccc2cc(Br)c3ccccc3c2c1	·	·	-15.7%[9.22 µM]	·	·	·

Screening data as filed in PubChem BioAssay.
